From PubChem BioAssay AID743449 (Broad Institute, 2014)
Several values for one entry are separate records, joined by “and”; a condition that tells them apart may be missing. Equal entries are not always repeated. Hit rate of the full screen: of about 9,900 compounds, about 90 (0.9%) were called active. About 2% were inconclusive and are not listed.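 How the source made its calls: active means mean normalized replicate activity at least 50 and at least half of replicates each reaching 50; inconclusive means only one of the two criteria met; inactive means neither criterion met.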 For the sample, actives were picked, then their nearest neighbours and some compounds at random.

test: reduction of CTGF mRNA in DLD1 cells – DLD1 colon cancer cells, RT-qPCR, single point, primary screen (AID 743449); conditions: 24 h, at 12.5 µM, stronger effect = higher value;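 further: 0% = neutral control wells and 100% = dasatinib control wells; higher means stronger suppression of CTGF expression like dasatinib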

Question: Which inhibition does the source give for `Cc1ccc(S(=O)(=O)N2CC[C@@H]3[C@H](CO)Nc4ccc(-c5cccc(C(=O)N(C)C)c5)cc4[C@@H]32)cc1` here?
Answer: -15% (inactive)

Question: Which inhibition does the source give for `COc1ccc2c3c(n(C)c2c1)[C@@H](CO)N(S(C)(=O)=O)CC31CCN(Cc2nccs2)CC1` here?
Answer: 14% (inactive)

Question: Which inhibition does the source give for `CO[C@@H]1CN(C)C(=O)c2ccc(NC(=O)c3nc4ccccc4s3)cc2OC[C@@H](C)N(Cc2cccnc2)C[C@@H]1C` here?
Answer: 1.63% (inactive)

Question: For `CO[C@@H]1CN(C)C(=O)c2cc(NS(=O)(=O)c3cccc(Cl)c3)ccc2OC[C@H](C)NC[C@@H]1C`, which inhibition is on record?
Answer: 4.93% (inactive)

Question: Which inhibition does the source give for `CCNC(=O)c1cc2c(c(-c3cccc(-c4cncnc4)c3)n1)[C@H](CCO)N(C(C)=O)C2` here?
Answer: -8.43% (inactive)

Question: With `CCCNC(=O)N1[C@@H]2Cn3c(cccc3=O)[C@H]1[C@@H](C(=O)N1CCC(Cc3ccccc3)CC1)[C@@H]2CO` as the molecule, how does the inhibition read?
Answer: -24.7% (inactive)

Question: With `C[C@H]1CC=CC[C@H](c2cccc(Cl)c2)NC(=O)[C@H](Cc2ccccc2)N(C)C(=O)c2ccccc2O1` (mixture of isomers) as the molecule, how does the inhibition read?
Answer: -228% (inactive)

Question: With `O=C(C1CCOCC1)N1CC2(C1)[C@H](c1ccccc1)[C@@H](CO)N2C(=O)CC1CC1` as the molecule, how does the inhibition read?
Answer: -35.8% (inactive)

Question: Which inhibition does the source give for `COc1ccc([C@@H]2C/C=C\C[C@@H](c3ccc4c(c3)OCO4)NC(=O)[C@H](c3ccccc3)CC(=O)N2)c(OC)c1` here?
Answer: 31% (inactive)

Question: For `COc1ccc([C@H]2C/C=C\C[C@@H](c3ccc4c(c3)OCO4)NC(=O)[C@@H](c3ccccc3)CC(=O)N2)c(OC)c1`, which inhibition is on record?
Answer: 58.4% (active)

Question: For `C[C@H]1CC=CC[C@H](c2ccc(F)cc2)NC(=O)[C@H](Cc2ccccc2)N(C)C(=O)c2ccccc2O1` (mixture of isomers), which inhibition is on record?
Answer: -3.91% (inactive)

Question: For `C/C=C/c1ccc2c(c1)[C@@H]1[C@@H](CCN1S(=O)(=O)c1ccccc1OC)[C@H](CO)N2C`, which inhibition is on record?
Answer: -5.93% (inactive)

Question: Which inhibition does the source give for `Cc1ccc(S(=O)(=O)Nc2ccc3c(c2)C(=O)N([C@H](C)CO)C[C@@H](C)[C@H](CN(C)S(=O)(=O)c2cccs2)OCCCC[C@@H](C)O3)cc1` here?
Answer: 57.5% (active)

Question: With `C[C@@H]1CN([C@H](C)CO)C(=O)c2cccc(NC(=O)c3nc4ccccc4s3)c2O[C@H]1CN(C)C(=O)Nc1ccc2c(c1)OCO2` as the molecule, how does the inhibition read?
Answer: 73% (active)

Question: With `COc1ccccc1-c1ccc2c(c1)[C@@H]1[C@@H](CCN1S(=O)(=O)c1ccc(C)cc1)[C@H](CO)N2` as the molecule, how does the inhibition read?
Answer: 37.4% (inactive)

Question: With `CCCC(=O)Nc1ccc2c(c1)C(=O)N(C)C[C@H](OC)[C@@H](C)CN(Cc1ccc(F)cc1)[C@H](C)CO2` as the molecule, how does the inhibition read?
Answer: -14.1% (inactive)

Question: Which inhibition does the source give for `COc1ccccc1NC(=O)N1CCCCN2[C@H](CO)[C@@H](c3ccc(-c4cccc(C#N)c4)cc3)[C@H]2C1` here?
Answer: -21.9% (inactive)

Question: For `C[C@@H](NC(=O)C[C@H]1C=C[C@H](NS(=O)(=O)c2cccc(F)c2)[C@H](CO)O1)c1ccccc1`, which inhibition is on record?
Answer: -23.7% (inactive)

Question: For `COc1ccccc1C(=O)Nc1ccc2c(c1)C(=O)N(C)C[C@@H](OC)[C@@H](C)CN(C(C)=O)[C@@H](C)CO2`, which inhibition is on record?
Answer: -6.31% (inactive)

Question: With `C[C@H](O)C#Cc1ccc([C@@H]2[C@@H](CO)N3CCCCN(C(=O)c4ccc5c(c4)OCO5)C[C@H]23)cc1` as the molecule, how does the inhibition read?
Answer: -21.5% (inactive)

Question: Which inhibition does the source give for `C[C@@H]1CC=CC[C@@H](c2cccc(Cl)c2)NC(=O)[C@H](Cc2ccccc2)N(C)C(=O)c2ccccc2O1` (mixture of isomers) here?
Answer: 50.4% (active)

Question: With `C[C@@H]1CN([C@@H](C)CO)C(=O)CCCn2nncc2CO[C@@H]1CN(C)C(=O)c1cc(-c2ccccc2)on1` as the molecule, how does the inhibition read?
Answer: 55.9% (active)

Question: For `O=C1N[C@H](Cc2ccccc2)COCc2cnnn2CC[C@@H]1Cc1ccc(-c2ccccc2)cc1`, which inhibition is on record?
Answer: 10.4% (inactive)

Question: Which inhibition does the source give for `O=C(Nc1ccc2c(c1)[C@H]1C[C@H](CC(=O)N3CCc4ccccc4C3)O[C@H](CO)[C@H]1O2)c1ccc2c(c1)OCO2` here?
Answer: 17% (inactive)

Question: With `CCc1nc(N2[C@H](CO)[C@@H](c3ccccc3-c3ccc(F)cc3)[C@@H]2C#N)sc1C` as the molecule, how does the inhibition read?
Answer: 55.4% (active)

Question: For `O=C(Nc1ccc(C(F)(F)F)cc1)Nc1ccc2c(c1)[C@@H]1C[C@H](CC(=O)N3CCc4ccccc4C3)O[C@H](CO)[C@@H]1O2`, which inhibition is on record?
Answer: -58% (inactive)

Question: Which inhibition does the source give for `CN(C)C(=O)c1cc2c(c(-c3cccc(C4=CCCCC4)c3)n1)[C@@H](CCO)N(S(C)(=O)=O)C2` here?
Answer: -7.52% (inactive)

Question: For `CS(=O)(=O)N1[C@@H](CO)[C@@H](c2ccccc2)C12CN(Cc1cc(F)ccc1F)C2`, which inhibition is on record?
Answer: 2.97% (inactive)

Question: For `C[C@H]1CN([C@@H](C)CO)C(=O)c2ccccc2-c2ccccc2CO[C@@H]1CN(C)C(=O)[C@H](Cc1ccccc1)N(C)C`, which inhibition is on record?
Answer: -17.8% (inactive)

Question: For `C[C@@H]1CCCCO[C@@H](CN(C)Cc2ccc(C(=O)O)cc2)[C@H](C)CN([C@H](C)CO)C(=O)c2cc(N(C)C)ccc2O1`, which inhibition is on record?
Answer: -3.21% (inactive)

Question: For `COc1ccccc1-c1cccc(-c2nc(C(=O)NCc3ccncc3)cc3c2[C@H](CCO)N([S@@](=O)C(C)(C)C)C3)c1`, which inhibition is on record?
Answer: 19.4% (inactive)

Question: For `CN1[C@H](C(=O)Nc2nccs2)[C@@H](CO)[C@@H]2Cn3c(ccc(-c4ccccc4F)c3=O)[C@@H]21`, which inhibition is on record?
Answer: -2.79% (inactive)

Question: Which inhibition does the source give for `C[C@H](CO)N1C[C@H](C)[C@H](CN(C)Cc2cccnc2)Oc2ncc(-c3ccc(C#N)cc3)cc2C1=O` here?
Answer: 10.9% (inactive)

Question: For `COc1cccc(NC(=O)C[C@@H]2CC[C@@H]3[C@@H](COc4ccc(NC(=O)C5CC5)cc4C(=O)N3C)O2)c1`, which inhibition is on record?
Answer: -24.6% (inactive)

Question: For `CCC(=O)N1C[C@H](C)[C@@H](OC)CN(C)C(=O)c2ccc(NC(=O)CC(F)(F)F)cc2OC[C@@H]1C`, which inhibition is on record?
Answer: -9.99% (inactive)

Question: With `CCN1Cc2cc(C(=O)Nc3nccs3)nc(-c3cccc(C4=CCCC4)c3)c2[C@H]1CCO` as the molecule, how does the inhibition read?
Answer: -15.8% (inactive)

Question: For `Cc1ccccc1-c1ccc([C@H]2[C@@H](CO)N3CCCCN(S(=O)(=O)Cc4ccccc4)C[C@@H]23)cc1`, which inhibition is on record?
Answer: 66% (active)

Question: With `C[C@@H]1CN([C@@H](C)CO)C(=O)c2ccccc2-c2ccccc2CO[C@@H]1CN(C)Cc1cccc2c1OCCCO2` as the molecule, how does the inhibition read?
Answer: 14.7% (inactive)

Question: Which inhibition does the source give for `C[C@H]1CN([C@@H](C)CO)C(=O)c2ccccc2-c2ccccc2CO[C@H]1CN(C)Cc1cccc2c1OCCCO2` here?
Answer: 24% (inactive)

Question: Which inhibition does the source give for `Cc1noc(C)c1S(=O)(=O)N(C)C[C@H]1OCCCC[C@@H](C)Oc2ccc(NC(=O)CCC(F)(F)F)cc2C(=O)N([C@@H](C)CO)C[C@H]1C` here?
Answer: -10.5% (inactive)

Question: For `COCC(=O)N1[C@H](CO)[C@H](c2ccc(C#Cc3ccccc3F)cc2)[C@@H]1C#N`, which inhibition is on record?
Answer: 5.53% (inactive)

Question: For `C[C@@H]1CN([C@H](C)CO)C(=O)CCCn2nncc2CO[C@@H]1CN(C)Cc1cccc(C(F)(F)F)c1`, which inhibition is on record?
Answer: 61.3% (active)

Question: Which inhibition does the source give for `CN(C)CC(=O)N1CC2(C1)[C@H](c1ccccc1)[C@H](CO)N2S(C)(=O)=O` here?
Answer: -45.5% (inactive)

Question: With `C[C@@H]1CN([C@H](C)CO)C(=O)c2cc(C#Cc3ccccc3)cnc2O[C@@H]1CN(C)C(=O)c1ccccc1` as the molecule, how does the inhibition read?
Answer: 14.1% (inactive)

Question: With `O=C(Nc1ccccc1)[C@H]1[C@H](CO)[C@H]2Cn3c(cccc3=O)[C@@H]1N2C(=O)c1ccc(F)cc1` as the molecule, how does the inhibition read?
Answer: 11.4% (inactive)

Question: Which inhibition does the source give for `CN1C(=O)c2cc(NC(=O)NCc3ccccc3)ccc2OC[C@@H]2O[C@@H](CC(=O)NCC3CCCCC3)CC[C@H]21` here?
Answer: -20.9% (inactive)

Question: With `CO[C@H](CN(C)Cc1ccc2c(c1)OCO2)[C@@H](C)CN(C(=O)Nc1ccc(F)cc1)[C@H](C)CO` as the molecule, how does the inhibition read?
Answer: -17.7% (inactive)

Question: For `COCCNC(=O)C[C@@H]1C[C@H]2c3cc(NC(=O)CN(C)C)ccc3O[C@H]2[C@H](CO)O1`, which inhibition is on record?
Answer: 0.098% (inactive)

Question: Which inhibition does the source give for `Cc1ccc(S(=O)(=O)Nc2ccc3c(c2)CC(=O)N([C@H](C)CO)C[C@@H](C)[C@@H](CN(C)S(=O)(=O)c2ccccc2)O3)cc1` here?
Answer: 57.6% (active)

Question: With `COCC(=O)N1CC(=O)N2[C@H](CO)[C@H](c3ccc(C#CC4CC4)cc3)[C@H]2C1` as the molecule, how does the inhibition read?
Answer: 25.9% (inactive)

Question: For `Cc1ccc(S(=O)(=O)N2CC[C@@H]3[C@@H](CO)Nc4ccc(-c5cccc(C(=O)N(C)C)c5)cc4[C@@H]32)cc1`, which inhibition is on record?
Answer: 4.93% (inactive)

Question: Which inhibition does the source give for `CO[C@@H]1CN(C)C(=O)c2cc(NC(=O)Nc3cccc(Cl)c3)ccc2OC[C@@H](C)N(C(=O)Nc2c(C)noc2C)C[C@H]1C` here?
Answer: 19.6% (inactive)

Question: Which inhibition does the source give for `COc1ccc(S(=O)(=O)Nc2ccc3c(c2)C(=O)N([C@H](C)CO)C[C@H](C)[C@@H](CN(C)C(=O)Nc2c(C)noc2C)OCCCC[C@H](C)O3)cc1` here?
Answer: -7.64% (inactive)

Question: For `COCCNC(=O)c1cc2c(c(-c3cccc(C4=CCCCC4)c3)n1)[C@@H](CCO)N([S@](=O)C(C)(C)C)C2`, which inhibition is on record?
Answer: -10.8% (inactive)

Question: For `Cc1cccc(S(=O)(=O)N2C[C@H](O)COC[C@@H]3O[C@@H](CC(=O)Nc4ccccc4)CC[C@H]32)c1`, which inhibition is on record?
Answer: 8.1% (inactive)

Question: With `Cc1noc(C)c1NC(=O)N(C)C[C@@H]1Oc2cc(C#CCN(C)C)ccc2S(=O)(=O)N([C@H](C)CO)C[C@H]1C` as the molecule, how does the inhibition read?
Answer: -1.27% (inactive)

Question: For `CCCC#Cc1ccc2c(c1)O[C@@H](CN(C)Cc1ccccn1)[C@@H](C)CN([C@@H](C)CO)S2(=O)=O`, which inhibition is on record?
Answer: -16.9% (inactive)

Question: Which inhibition does the source give for `C[C@H]1CN([C@@H](C)CO)C(=O)c2ccccc2-c2ccccc2CO[C@H]1CN(C)S(=O)(=O)c1cn(C)cn1` here?
Answer: 10.4% (inactive)

Question: With `C[C@H](CO)N1C[C@H](C)[C@H](CN(C)Cc2ccc(Oc3ccccc3)cc2)OCc2ccccc2-c2ccccc2C1=O` as the molecule, how does the inhibition read?
Answer: 59% (active)

Question: Which inhibition does the source give for `O=C(c1cnccn1)N1C[C@@H]2N[C@H](C1)C2c1ccc(/C=C/c2ccccc2)cc1` (stereo partly specified) here?
Answer: -30.1% (inactive) and 19.5% (inactive)

Question: With `COc1cccc(NC(=O)N2C[C@H](O)COC[C@H]3O[C@H](CC(=O)N(C)C)CC[C@@H]32)c1` as the molecule, how does the inhibition read?
Answer: -3.69% (inactive)
